USP10 block: inhibitors of human USP10 deubiquitinase. purified USP10, Ub-rhodamine fluorescence, 60 min. inhibition, % at 20 µM. hit rate 1.1% among 47,000. AID 1645856
Target sequence (Q14694 whole entry, looked up): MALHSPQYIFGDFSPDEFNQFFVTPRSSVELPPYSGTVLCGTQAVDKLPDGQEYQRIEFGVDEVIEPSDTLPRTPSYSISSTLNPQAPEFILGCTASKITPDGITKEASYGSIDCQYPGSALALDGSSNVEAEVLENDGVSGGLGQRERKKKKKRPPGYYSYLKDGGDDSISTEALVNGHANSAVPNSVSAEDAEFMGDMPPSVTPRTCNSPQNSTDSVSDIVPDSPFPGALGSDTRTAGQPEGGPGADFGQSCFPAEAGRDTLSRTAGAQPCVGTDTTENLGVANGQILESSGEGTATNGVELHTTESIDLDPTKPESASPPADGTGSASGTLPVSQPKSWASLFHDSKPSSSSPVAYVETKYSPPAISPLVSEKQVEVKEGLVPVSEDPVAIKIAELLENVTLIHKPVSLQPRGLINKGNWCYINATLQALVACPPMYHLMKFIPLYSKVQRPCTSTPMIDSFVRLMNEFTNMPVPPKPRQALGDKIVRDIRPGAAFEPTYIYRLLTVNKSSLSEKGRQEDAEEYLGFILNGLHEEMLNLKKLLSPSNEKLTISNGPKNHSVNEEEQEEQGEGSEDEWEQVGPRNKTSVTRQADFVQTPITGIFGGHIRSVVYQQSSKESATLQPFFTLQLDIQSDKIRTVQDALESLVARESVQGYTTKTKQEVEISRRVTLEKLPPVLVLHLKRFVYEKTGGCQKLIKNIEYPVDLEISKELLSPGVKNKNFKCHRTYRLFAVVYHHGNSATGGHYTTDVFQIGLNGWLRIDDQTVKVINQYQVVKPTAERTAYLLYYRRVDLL
USP8 inh: inhibitors of human USP8 deubiquitinase; P40818; purified USP8, Ub-rhodamine cleavage fluorescence, 30 min; inhibition, % at 20 µM; hit rate 4.2% among 47,000
USP28 inh: blocks human USP28 ubiquitin-rhodamine cleavage; Q96RU2; purified USP28, Ub-rhodamine cleavage fluorescence, 30 min; inhibition, % at 25 µM; hit rate 3% among 47,000
USP30 inh: blocks human USP30 ubiquitin-rhodamine cleavage | Q70CQ3 | purified USP30, Ub-rhodamine cleavage fluorescence | inhibition, % at 25 µM | hit rate 5.3% among 47,000 | AID 1645860
USP17 block: blocks human USP17 ubiquitin-rhodamine cleavage; A8MUK1; purified USP17, Ub-rhodamine cleavage fluorescence, 3 h; inhibition, % at 50 µM; hit rate 6.5% among 47,000; AID 1645855
Each line names hits and unclear results; the compound was inactive in the other large screens. Rows were chosen to be rich in hits. Some 14% of all compounds tested hit in one or more screens of this group. Rule as the data show it: active = inhibition above about 30%; inactive = the rest.

CCOC(=O)C1CCN(C(=O)c2sc(-c3ccc4c(c3)CCO4)nc2C)CC1	none
CN(C)C(=O)NC1CC2(CCN(Cc3ccc(O)cc3)CC2)Oc2ccccc21 (centres undefined)	none
Cc1ccc(OCc2nc(CC(=O)Nc3cccc(F)c3)cs2)cc1	none
COc1ccccc1NC(=O)CSc1nnc(-c2ccccn2)n1-c1cc(C)cc(C)c1	USP17 block 34
COc1ccc(CNC(=O)CCCc2nnc3c(=O)n(-c4cc(C)cc(C)c4)ccn23)cc1	USP10 block 35, USP8 inh 78, USP17 block 39
COc1ccc(C(=O)Nc2cccc(-c3csc(C)n3)c2)cc1OC	USP28 inh 46
Cc1ccccc1-c1nnc2sc(COc3ccc(Cl)cc3)nn12	USP8 inh 30.9, USP28 inh 52.7, USP30 inh 80.0, USP17 block 68.4
CC(=O)Nc1ccc(-n2cnc(C(=O)NC3CCCCCC3)c2)nc1	none
COc1cc(C)ccc1OCC(=O)Nc1ccc(Oc2ccccc2)cc1	none
COc1ccc(-n2c(SCC(=O)c3ccccc3)nnc2-c2cccnc2)cc1	none
O=C(Nc1ccc(F)cc1)c1cccc(-n2cnnn2)c1	none
CC(C)Cc1nc2sc3c(NCCN4CCOCC4)ncnc3c2c2c1CCC2	USP28 inh 82.2
COc1ccc(CC(=O)N2CCc3cc(-c4noc(C)n4)ccc32)cc1	USP28 inh 33.0
Cc1ccc2[nH]c(=O)c(-c3noc(-c4ccc([N+](=O)[O-])cc4)n3)cc2c1	USP30 inh 42, USP17 block 48
COc1ccc(C(=O)Nc2ccc3c(N4CCOCC4)ncnc3c2)cc1	none
O=C(Oc1ccc(-c2nccc(-c3cccs3)n2)cc1)c1ccccc1	none
COCCNC(=O)c1c[nH]c2ccc(S(=O)(=O)N(CCCN3CCOCC3)Cc3ccco3)cc2c1=O	none
CC1CN(C(=O)c2cccc(C#N)c2)Cc2ccccc2N1C (centres undefined)	none
O=C(Nc1cccc(-c2nc(-c3ccc(=O)[nH]c3)no2)c1)c1ccco1	USP8 inh 63
CCCn1c(=N)n(CC(C)O)c2ccccc21 (centres undefined)	none
COc1ccccc1-c1nnc2sc(COc3ccc(F)cc3)nn12	none (no result: USP28 inh, USP30 inh)
COc1ccccc1CNc1nc(-c2cccnc2)nn1S(=O)(=O)c1ccccc1	none
O=S(=O)(c1ccc(-c2ccco2)cc1)C1CCN(Cc2cccnc2)CC1	none
O=c1[nH]c(-c2cccnc2)nc2c1CN(Cc1ccncc1)CC2	none
CC1CCN(CCCNC(=O)C2CCN(S(=O)(=O)c3ccc4c(c3)OCCCO4)CC2)CC1	none
CCOc1ccc(Oc2ccc(NC(=O)COc3ccc(C(=O)c4ccccc4)cc3)cc2)cc1	none
Cc1sc(-c2ccccn2)nc1OC(=O)c1cccc(Cl)c1Cl	USP30 inh 82, USP17 block 77
CC(=O)Nc1ccc(NC(=O)Cc2csc(COc3ccc(C)cc3)n2)cc1	USP17 block 52 (no result: USP28 inh, USP30 inh)
Cc1ccc(Cl)cc1NC(=O)Cn1c(=O)n(CCC(=O)NCc2ccco2)c(=O)c2ccccc21	USP10 block 56, USP8 inh 64, USP30 inh 32
COc1ccc(N2CCCS2(=O)=O)cc1NC(=O)COc1cccc(C)c1	none
Cc1cc(C)c(NC(=O)CSC2=C(C#N)C(c3ccc(C)o3)C3=C(CCCC3=O)N2)c(C)c1 (centres undefined)	USP28 inh 31, USP30 inh 35
CC(C)CC[C@H]1O[C@@H](CC(=O)O)Cc2cc3c(c(O)c21)C(=O)c1sc(=O)n(C)c1C3=O	USP28 inh 77.4, USP17 block 78.0
CCCOc1cccc(C(=O)Nc2ccc(-n3cnnn3)cc2)c1	USP8 inh 48, USP28 inh 47, USP30 inh 83, USP17 block 51
O=C1OC(C(=O)N2CCN(c3ccc(C(F)(F)F)cn3)CC2)Cc2ccccc21 (centres undefined)	USP17 block 42
CCc1ccccc1NC(=O)CSc1nnc(-c2cnccn2)n1Cc1ccco1	none
Cc1c(C)c2ccc(OCC(=O)N3CCC(Cc4ccccc4)CC3)cc2oc1=O	USP28 inh 42, USP30 inh 48
Cc1ccc(CS(=O)(=O)c2cn(CC(=O)NCc3ccco3)c3ccccc23)cc1	USP8 inh 34, USP17 block 37
COc1ccc(-n2nnnc2CN2CCN(S(=O)(=O)c3ccc(Cl)cc3)CC2)cc1	USP30 inh 47, USP17 block 40
N=C1C(c2nc3ccccc3s2)=C(O)CN1Cc1ccc(F)cc1	USP8 inh 33, USP17 block 51
Cc1ccc(-c2noc(-c3ccc(N4CCC5(CC4)OCCO5)nc3)n2)cc1	none
O=C(Nc1ccc2c(c1)OCO2)c1noc2c1CCc1sccc1-2	USP8 inh 52.8
O=C(Cc1ccc(F)cc1)Nc1ccc(N2CCOCC2)cc1	none
C=C1CCC2[C@](C)(CCC[C@]2(C)C(=O)OC)[C@H]1CCc1ccoc1CNC(CCSC)C(=O)O (some centres undefined)	USP8 inh 43
Cc1ccc2nc(NC(=O)c3cc4c(=O)n5ccccc5nc4n3C)sc2c1	none
Cn1ncc2c(NCc3ccccc3Cl)nc(NC3CCCC3)nc21	none
O=C(NC1CCCCC1)C(c1ccc(F)cc1)N(Cc1ccccc1)C(=O)CN1C(=O)c2ccccc2S1(=O)=O (centres undefined)	USP30 inh 45
c1ccc(-c2nc3sc4c(NCc5ccccn5)ncnc4c3c3c2CCC3)cc1	none
Cc1nc(CC(=O)N2C[C@H]3CC(Oc4ccccc4)C[C@H]3C2)cs1 (some centres undefined)	none
COc1ccc([C@H]2[C@H](C(=O)c3cccs3)N3c4ccccc4C=CC3C23C(=O)c2ccccc2C3=O)c(OC)c1 (some centres undefined)	none
COc1ccc(C(=O)[C@@H]2[C@H](C(=O)OC(c3ccccc3)c3ccccc3)N3c4ccccc4C=CC3[C@@]23C(=O)Nc2ccccc23)cc1 (some centres undefined)	USP8 inh 44.9
COc1ccc(CNC(=O)c2ccc(-c3csc(C)n3)cc2)cc1	none
Cc1ccc(NC(=O)c2noc3c2CCc2sccc2-3)cc1Cl	none
COc1ccc(-c2nc(-c3ccccc3)[nH]c2S(=O)(=O)CC(=O)Nc2ccc(F)cc2)cc1	USP17 block 36
COCCCNC(=O)c1ccc(COc2cccc3c2OC(C)(C)C3)cc1	none
COc1ccccc1CNC(=O)CCCCn1c(=O)c2ccccc2n(Cc2ccc(C)cc2)c1=O	USP10 block 35, USP17 block 38
O=C(c1ccccc1)N1CCC2(CC1)OC(C(=O)N1CCOCC1)Cn1ccnc12 (centres undefined)	none
Cc1ccc(-c2cn(CC(=O)N3CCN(c4ccccn4)CC3)c(=O)o2)cc1	USP30 inh 35.5, USP17 block 77.0
Cc1ccc(NC(=O)Cn2c(Nc3cccc(C)c3)nc(C)cc2=O)cc1	USP30 inh 58, USP17 block 36
COc1cc(NC(=O)Cn2cc(C(=O)c3ccccc3)c(=O)c3cc(Cl)ccc32)cc(OC)c1	USP10 block 61.9, USP8 inh 97.0
Nc1nc(/C=C/c2ccc(Br)cc2)nc(-c2ccccc2O)n1	none
O=C(COc1ccccc1-c1nnc(-c2ccccc2)o1)Nc1ccc(F)cc1F	USP8 inh 32.3, USP30 inh 34.8, USP17 block 84.4

Screening data: PubChem BioAssay, Buhrlage Lab, Dana-Farber Cancer Institute and Novartis Institutes for BioMedical Research (Cambridge, Mass)
